The record followed here is PubChem BioAssay.

The source made the active and inactive calls.

One assay has as its target Albumin (Bos taurus) (UniProt P02769). The assay is described as follows: bovine serum albumin binders on microarray, profiling panel, artefact control for SMM control protein annotation, biochemical, small-molecule microarray, Alexa647 label, 635/667 nm fluorescence (AID 1118).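 Also: score merges 667 nm emission intensity and signal-to-noise per printed compound spot.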 Particulars: BSA-A647 binding, fluorescence 635 nm, higher = more signal.
Assay [1] in a line: small-molecule microarray binders of probe aXIP, primary screen, biochemical, NeuroSMM set, 635/667 nm fluorescence (AID 1119).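 Also: probe is the protein aXip251-270 applied at 1 µg/mL to compound-printed slides; binding of probe to printed compounds measured as 667 nm fluorescence plus signal to noise.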 The note with it: higher = more signal, called active from +8 up or from −8 down.
A short description of assay [2]: small-molecule binders of probe aNOTCH3, primary screen, biochemical, small-molecule microarray, 635/667 nm fluorescence (AID 1120).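 Also: probe is a biotin-tagged antibody raised against NOTCH3 rather than NOTCH3 protein; score merges spot fluorescence near 667 nm with spot signal to noise.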 The note with it: higher = more signal.
Assay [3] is described as follows: small-molecule binders of probe aNOTCH2, primary screen, biochemical, small-molecule microarray, 635/667 nm fluorescence (AID 1121).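 Also: score merges feature fluorescence read at 667 nm with its signal to noise.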 The note with it: higher = more signal.
The target of assay [4] is Carbonic anhydrase 2 (Homo sapiens) (UniProt P00918). Put plainly: CAII small-molecule binders, profiling panel, biochemical, small-molecule microarray, Alexa647-labelled CAII (AID 1122). Particulars: CAII-A647 binding fluorescence, higher = more signal.
Assay [5] in a line: COS7 lysate on small-molecule microarray, probe aHis, 635 nm (AID 1123).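 Also: z-score combines 667nm fluorescence intensity with signal-to-noise per printed compound spot.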 Particulars: COS7 cell lysate, fluorescence, higher = more signal.
Assay [6] in a line: compound binding in COS7 lysate, probe aLAP1, primary screen, cell lysate, small-molecule microarray (AID 1124).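 Also: lysate comes from COS7 cells expressing LAP1 and is applied at 0.3 µg/mL; score merges spot fluorescence near 667 nm with signal-to-noise over triplicate slides.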 Particulars: probe aLAP1, fluorescence, higher = more signal.
A further assay relates to Sam68 (KHDRBS1). Put plainly: Sam68 small-molecule binders, primary screen, biochemical, small-molecule microarray, 635 nm fluorescence (AID 1125).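 Also: score merges 667 nm channel intensity with signal to noise over triplicate slides.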 Particulars: small-molecule microarray binding, higher = more signal.
Assay [7] relates to Chordin-like protein 2 (CHRDL2). The assay is described as follows: CHRDL2 small-molecule binders, primary screen, biochemical, small-molecule microarray, 635 nm fluorescence (AID 1126).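 Also: printed compound slides probed with Chrdl2 protein at 4 µg/mL for 1 h at 4 C; score merges 667 nm emission intensity with signal to noise over three replicate slides.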 The note with it: small-molecule microarray binding, fluorescence 635 nm; higher = more signal.
Assay [8] addresses Concanavalin-A (Canavalia ensiformis) (UniProt P02866). Put plainly: ConA small-molecule binders, primary screen, artefact control for SMM control protein annotation, biochemical, small-molecule microarray, Alexa647 label, 635 nm (AID 1127).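 Also: z combines 667 nm emission intensity with signal-to-noise across three replicate slides.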 Particulars: ConA-A647 binding fluorescence, higher = more signal.
Assay [9] is described as follows: anti-His antibody binders, primary screen, artefact control for SMM control protein annotation, biochemical, small-molecule microarray, 635 nm fluorescence (AID 1128).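 Also: score merges feature fluorescence with signal-to-noise for each printed compound spot.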 The note with it: anti-His Alexa647 antibody binding, higher = more signal.
Assay [10] concerns Human papillomavirus type 1a E7 protein (residues 1-88). The assay is described as follows: HPV1a E7 small-molecule binders, primary screen, biochemical, small-molecule microarray, residues 1-88, 635 nm (AID 1129). The note with it: small-molecule microarray binding, fluorescence 635 nm; higher = more signal.
Assay [11] deals with Focal adhesion kinase 1 (Homo sapiens) (UniProt Q05397). Put plainly: small-molecule microarray binders of FAK, primary screen, biochemical, 635/667 nm fluorescence, BSA, DTT (AID 1130).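 Also: composite of spot emission at 667 nm and signal to noise over triplicate slides.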 The note with it: PTK2 binding, 635 nm fluorescence, higher = more signal.
Sequence of Focal adhesion kinase 1 (Homo sapiens) (Q05397 whole entry, looked up): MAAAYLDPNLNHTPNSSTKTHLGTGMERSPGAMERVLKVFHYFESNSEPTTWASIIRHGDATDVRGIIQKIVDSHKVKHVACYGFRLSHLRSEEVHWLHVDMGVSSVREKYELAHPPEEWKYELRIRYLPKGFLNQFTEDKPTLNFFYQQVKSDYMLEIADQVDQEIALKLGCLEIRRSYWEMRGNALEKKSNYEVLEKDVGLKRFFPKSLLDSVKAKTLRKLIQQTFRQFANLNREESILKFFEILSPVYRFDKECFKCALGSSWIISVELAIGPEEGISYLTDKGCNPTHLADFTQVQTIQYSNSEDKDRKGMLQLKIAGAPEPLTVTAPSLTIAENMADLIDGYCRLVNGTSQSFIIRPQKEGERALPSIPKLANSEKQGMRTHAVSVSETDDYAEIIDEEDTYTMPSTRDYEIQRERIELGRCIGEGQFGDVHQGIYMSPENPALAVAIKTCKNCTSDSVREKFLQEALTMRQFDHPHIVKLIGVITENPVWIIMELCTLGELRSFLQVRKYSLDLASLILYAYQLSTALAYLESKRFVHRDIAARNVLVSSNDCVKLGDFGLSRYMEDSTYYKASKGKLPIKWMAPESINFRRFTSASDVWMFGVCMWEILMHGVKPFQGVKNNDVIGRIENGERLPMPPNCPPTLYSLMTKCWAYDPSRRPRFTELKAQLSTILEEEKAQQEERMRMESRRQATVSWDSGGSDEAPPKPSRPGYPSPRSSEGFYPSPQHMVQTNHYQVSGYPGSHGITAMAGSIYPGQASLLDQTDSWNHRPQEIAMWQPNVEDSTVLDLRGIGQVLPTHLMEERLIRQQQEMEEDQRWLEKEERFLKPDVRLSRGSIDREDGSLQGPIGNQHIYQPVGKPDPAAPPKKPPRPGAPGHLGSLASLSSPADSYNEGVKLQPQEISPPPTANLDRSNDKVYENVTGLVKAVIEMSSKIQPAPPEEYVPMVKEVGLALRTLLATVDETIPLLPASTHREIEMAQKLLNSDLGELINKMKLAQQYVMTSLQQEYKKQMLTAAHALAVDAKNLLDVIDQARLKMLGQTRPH
For assay [12], the system named is Fibrinogen (Alexa647-labelled). The assay is described as follows: fibrinogen binders on compound microarrays, profiling panel, artefact control for SMM control-protein annotation, biochemical, small-molecule microarray, 635/667 nm fluorescence (AID 1131).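 Also: z-score merges 667 nm fluorescence with per-spot signal-to-noise over triplicate slides.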 The note with it: fibrinogen-A647 binding fluorescence, higher = more signal.
Assay [13] concerns the target Follistatin (Homo sapiens) (UniProt P19883). The assay is described as follows: follistatin binders on small-molecule microarrays, primary screen, biochemical, small-molecule microarray, 635/667 nm fluorescence (AID 1132). The note with it: FST binding, 635 nm fluorescence, higher = more signal.
The target of assay [14] is Fibroblast growth factor 2 (Homo sapiens) (UniProt P09038). The assay is described as follows: FGF2 binders on small-molecule microarrays, primary screen, biochemical, small-molecule microarray, 635/667 nm fluorescence (AID 1133). Particulars: small-molecule microarray binding, FGF2, fluorescence 635/667; higher = more signal.
Sequence of Fibroblast growth factor 2 (Homo sapiens) (P09038 whole entry, looked up): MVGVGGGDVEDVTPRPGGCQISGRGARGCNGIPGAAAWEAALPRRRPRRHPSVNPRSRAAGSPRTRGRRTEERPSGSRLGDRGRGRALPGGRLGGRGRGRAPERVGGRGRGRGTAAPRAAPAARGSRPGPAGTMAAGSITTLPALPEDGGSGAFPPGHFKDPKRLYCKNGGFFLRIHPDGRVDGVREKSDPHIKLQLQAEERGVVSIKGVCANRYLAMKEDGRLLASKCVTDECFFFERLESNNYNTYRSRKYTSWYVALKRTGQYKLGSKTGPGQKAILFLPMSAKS
The nature of assay [15]: mitochondrial membrane potential change in A549 cells, profiling panel, cell-based, JC-1 fluorescence, basal, 24 h, 100 nL (AID 1138).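 Also: A549 lung adenocarcinoma cells under basal conditions with no added stimulus; test concentration not given here.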 Particulars: higher = more signal.
The subject of a further assay is Lefty1. Put plainly: Lefty1 binders on small-molecule microarrays, primary screen, biochemical, small-molecule microarray, 635/667 nm fluorescence (AID 1139). The note with it: small-molecule microarray binding, fluorescence 635/667; higher = more signal.
Assay [16] relates to wheat germ agglutinin (Triticum aestivum), Alexa647-labelled. The assay is described as follows: wheat germ agglutinin binders on compound microarrays, profiling panel, artefact control for SMM control-protein annotation, biochemical, small-molecule microarray, 635/667 nm fluorescence (AID 1140).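 Also: score merges 667 nm feature emission with signal to noise over triplicate slides.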 Particulars: WGA-A647 binding, 635 nm fluorescence, higher = more signal.
Assay [17] concerns the target Luciferin 4-monooxygenase (Photinus pyralis) (UniProt P08659). The assay is described as follows: firefly luciferase enzyme inhibitors, primary screen, biochemical, luminescence, purified enzyme, 2006 set (AID 1141).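 Also: cell-free assay with purified firefly luciferase at 100 ng per well in PBS; test concentration not given here.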 Particulars: SteadyGlo luminescence, 30 min, higher = more signal, called active from +8 up or from −8 down.

Sequence of Concanavalin-A (Canavalia ensiformis) (P02866 whole entry, looked up): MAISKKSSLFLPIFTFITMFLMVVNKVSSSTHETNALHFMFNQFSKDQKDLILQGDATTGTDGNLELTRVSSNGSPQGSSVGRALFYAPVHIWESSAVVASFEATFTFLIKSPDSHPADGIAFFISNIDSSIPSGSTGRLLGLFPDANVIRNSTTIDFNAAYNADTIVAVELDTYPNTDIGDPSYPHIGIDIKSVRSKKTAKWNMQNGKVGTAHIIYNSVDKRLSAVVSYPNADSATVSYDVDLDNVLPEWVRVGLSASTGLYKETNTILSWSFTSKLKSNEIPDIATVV
Sequence of Follistatin (Homo sapiens) (P19883 whole entry, looked up): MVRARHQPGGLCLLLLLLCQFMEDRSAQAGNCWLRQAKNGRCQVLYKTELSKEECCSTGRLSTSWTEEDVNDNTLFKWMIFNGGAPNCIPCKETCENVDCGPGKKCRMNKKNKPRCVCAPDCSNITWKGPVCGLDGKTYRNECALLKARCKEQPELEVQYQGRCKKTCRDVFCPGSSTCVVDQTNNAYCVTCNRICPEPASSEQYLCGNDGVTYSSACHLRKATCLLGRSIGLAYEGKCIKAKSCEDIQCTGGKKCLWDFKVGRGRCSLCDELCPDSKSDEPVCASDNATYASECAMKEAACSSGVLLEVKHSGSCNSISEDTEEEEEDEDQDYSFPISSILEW
Sequence of Luciferin 4-monooxygenase (Photinus pyralis) (P08659 whole entry, looked up): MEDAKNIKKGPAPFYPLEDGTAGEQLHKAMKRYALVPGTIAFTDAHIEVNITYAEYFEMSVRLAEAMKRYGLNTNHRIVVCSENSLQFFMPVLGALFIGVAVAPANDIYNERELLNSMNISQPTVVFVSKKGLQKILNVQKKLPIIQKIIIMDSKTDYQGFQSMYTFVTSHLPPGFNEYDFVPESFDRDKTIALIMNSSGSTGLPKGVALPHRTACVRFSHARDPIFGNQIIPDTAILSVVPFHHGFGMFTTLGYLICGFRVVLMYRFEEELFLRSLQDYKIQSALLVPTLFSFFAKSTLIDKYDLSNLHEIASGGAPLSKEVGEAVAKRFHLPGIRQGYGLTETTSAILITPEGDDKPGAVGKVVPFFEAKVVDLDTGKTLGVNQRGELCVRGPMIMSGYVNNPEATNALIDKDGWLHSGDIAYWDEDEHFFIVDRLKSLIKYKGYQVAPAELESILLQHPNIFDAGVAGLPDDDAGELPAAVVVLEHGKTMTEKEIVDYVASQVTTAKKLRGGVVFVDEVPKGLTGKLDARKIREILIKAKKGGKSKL
Sequence of Albumin (Bos taurus) (P02769 whole entry, looked up): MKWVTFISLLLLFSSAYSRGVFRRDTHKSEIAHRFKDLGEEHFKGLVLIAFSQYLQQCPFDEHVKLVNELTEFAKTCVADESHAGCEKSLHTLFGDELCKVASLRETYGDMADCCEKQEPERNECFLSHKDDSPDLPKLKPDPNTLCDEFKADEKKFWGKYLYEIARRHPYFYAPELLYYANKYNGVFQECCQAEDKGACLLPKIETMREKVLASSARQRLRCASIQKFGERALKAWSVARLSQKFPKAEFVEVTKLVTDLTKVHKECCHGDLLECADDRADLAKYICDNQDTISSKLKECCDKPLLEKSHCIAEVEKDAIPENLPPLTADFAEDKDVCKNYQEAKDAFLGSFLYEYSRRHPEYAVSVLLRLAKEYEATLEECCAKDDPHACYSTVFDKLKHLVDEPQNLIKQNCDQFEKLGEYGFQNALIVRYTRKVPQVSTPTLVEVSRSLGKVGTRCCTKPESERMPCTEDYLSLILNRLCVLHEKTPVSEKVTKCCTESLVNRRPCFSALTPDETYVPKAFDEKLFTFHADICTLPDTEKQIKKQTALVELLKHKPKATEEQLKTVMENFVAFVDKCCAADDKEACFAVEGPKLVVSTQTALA

Consider `O=C(O)[C@@]1(Cc2ccccc2)N=C(c2ccc(OCCCO)cc2)O[C@H]1c1ccccc1`, for which the composite z-score is 0.32 with Albumin (Bos taurus); -0.0932 in [2]; -0.147 in assay [3]; 0.529 in [4]; 1.29 in assay [5]; -0.183 in assay [6]. Also, the composite z-score in the assay on Sam68 (KHDRBS1) was 0.499; in [7] it was -1.15; in assay [8] it was 0.649; in assay [9] it was 1.31; in [10], -0.112; in [11] it was -0.233. Besides, the composite z-score in assay [12] is 0.967; in assay [13], 0.572; in assay [14], -0.686; in the assay on Lefty1, 0.194; in assay [16] it was 0.915. For the same molecule, in [1], the composite Z-score was -0.419 (inactive). Besides, the values for the z-score in [15] and in assay [17] were 0.593 and 1.16 (inactive), respectively.
On to `COC(=O)c1ccc(C23CC2(C(NP(=O)(c2ccccc2)c2ccccc2)c2ccccc2)C3)cc1` (stereo not given), for which the composite z-score in the assay with Albumin (Bos taurus) was found to be 0.982; in assay [2] it was 0.325; in assay [3] it was 0.359; in [4], 0.819; in [5], 2.8; in assay [6], 1.02. Moreover, the composite z-score with Sam68 (KHDRBS1) is 0.921; in assay [7], -1.12; in assay [8] it was 0.484; in assay [9], 2.12; in assay [10] it was 1.14; in [11] it was 1.2. Also, the composite z-score in assay [12] was 0.984; in [13], 1.11; in [14], -0.575; in the assay on Lefty1 it was -0.414; in assay [16], 1.15. The composite Z-score in assay [1] is 0.117 (inactive). The z-score was 2.44 in [15] and -5.98 (inactive) in assay [17].
Regarding `COC(=O)[C@@]1(Cc2ccccc2)[C@H]2c3cc(C(=O)N4CCCC4)n(Cc4ccc(C)o4)c3C[C@H]2CN1C(=O)c1ccccc1`, the composite z-score with Albumin (Bos taurus) was 0.905; in [2], 0.415; in [3] it was 0.0263; in [4] it was 0.787; in assay [5], 0.597; in [6], 0.487. In addition, the composite z-score was 0.17 in the assay with Sam68 (KHDRBS1); -0.589 in assay [7]; -0.289 in assay [8]; 0.195 in assay [9]; 1.22 in assay [10]; 0.752 in assay [11]. Besides, the composite z-score is -0.809 in assay [12]; -0.0668 in [13]; -0.675 in assay [14]; -0.0201 with Lefty1; 1.18 in [16]. The composite Z-score in [1] is -0.56 (inactive). The z-score was 0.337 in assay [15] and -2.68 (inactive) in assay [17].
Regarding `CCOC(=O)C1=CCC(c2ccc(C#N)cc2)N(S(=O)(=O)c2ccc(C)cc2)C1` (stereo not given), the composite z-score with Albumin (Bos taurus) was 0.886; in assay [2] it was 0.1; in [3] it was 0.188; in assay [4] it was 0.695; in assay [5], 1.63; in assay [6], 1.18. The composite z-score in the assay with Sam68 (KHDRBS1) was 1.3; in [7], -0.1; in assay [8], 1.14; in assay [9], 1.64; in assay [10] it was 1.2; in [11], 0.047. Further, the composite z-score in assay [12] was 0.824; in [13], 0.552; in [14], 0.168; in the assay on Lefty1, -0.303; in assay [16], 1.19. The composite Z-score in assay [1] is 0.356 (inactive). Moreover, the z-score was -0.142 in [15] and 0.115 (inactive) in assay [17].
Consider `CCOC(=O)[C@H]1C/C=C/C[C@H](C(=O)OCC)C(=O)O[C@H]2[C@@H](OC)O[C@H](CO)[C@@H](OC(=O)Nc3ccc4c(c3)OCO4)[C@@H]2OC1=O`, for which the composite z-score is 0.783 with Albumin (Bos taurus); 0.0927 in [2]; -0.0425 in assay [3]; 0.484 in assay [4]; 1.74 in assay [5]; 0.143 in assay [6]. The composite z-score in the assay with Sam68 (KHDRBS1) is 0.521; in assay [7], -0.384; in [8], 0.468; in [9], 2.08; in [10], 1.2; in assay [11] it was 0.528. Further, the composite z-score in assay [12] is 0.485; in [13] it was -0.114; in assay [14], 0.254; in the assay on Lefty1 it was 0.403; in assay [16], -0.115. In addition, in assay [1], the composite Z-score is 0.622 (inactive). Also, the z-score in [15] is -1.25; in [17] it was -1.93 (inactive).
As for `C=C[C@H](C)[C@@H](O)c1ccc(O)c2ccccc12`, the composite z-score in the assay with Albumin (Bos taurus) was 0.841; in assay [2], -0.191; in assay [3], 0.291; in [4] it was 0.493; in assay [5] it was 0.165; in assay [6] it was 0.361. Also, the composite z-score in the assay with Sam68 (KHDRBS1) was -0.49; in [7], 0.866; in [8], -1.04; in [9] it was 1.25; in assay [10], -0.655; in [11] it was -0.432. In addition, the composite z-score is -0.407 in assay [12]; 1.05 in assay [13]; 0.944 in assay [14]; 0.246 in the assay with Lefty1; 0.545 in [16]. Moreover, the composite Z-score in assay [1] is 0.681 (inactive). Moreover, the z-score in assay [15] was -0.401; in [17], -0.322 (inactive).
